Counter-ions that a name gives are not always drawn.
test system: primary human hepatic stellate cells (donor 1); test: PSMB2 reference mRNA level vs DMSO (fold); higher = more PSMB2 expression; conditions: 48 h
Description: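 Secondary qRT-PCR screen in primary human HSCs (donor 1), 384-well plates, with compounds dispensed in quadruplicate and incubated for 48 h. Cells-to-CT lysates were used for multiplexed TaqMan qPCR of ACTA2 or COL1A1 with PSMB2 as reference. Fold changes versus DMSO come from a linear model (Ct_gene ~ Ct_PSMB2 + plate + chemical). A hit is defined as COL1A1 and ACTA2 FC <0.5 (FDR <0.05) with PSMB2 between 0.2 and 2.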

SMILES	PSMB2 reference mRNA level
CNCc1ccc(-c2cc(-c3nc(-c4ccc(S(=O)(=O)C(C)C)cc4)cnc3N)on2)cc1 (11.1 µM)	0.118
CC(C)NCCCn1c(Sc2cc3c(cc2I)OCO3)nc2c(N)ncnc21 (33.3333 µM)	0.581
CCCSc1ccc2[nH]c(NC(=O)OC)nc2c1 [Albendazole] (33.3333 µM)	1.65
CN1CCN2c3ccccc3Cc3ccccc3C2C1 (stereo not given) [Mianserin hcl] (25.2333 µM)	1.26
Cc1ccc(NC(=O)c2ccc(CN3CCN(C)CC3)cc2)cc1Nc1nc(-c2cccnc2)cs1 [Masitinib (AB1010, Masivet)] (6.66667 µM)	0.679
COc1cc2nc(N3CCCN(C)CC3)nc(NC3CCN(Cc4ccccc4)CC3)c2cc1OC (3.33333 µM)	0.211
COc1cc2ncn(-c3cc(OCc4ccccc4C(F)(F)F)c(C(N)=O)s3)c2cc1OC (33.3333 µM)	1.6
COc1ccccc1OCCNCC(O)COc1cccc2[nH]c3ccccc3c12 (stereo not given) [Carvedilol] (33.3333 µM)	2.15
O=C1Nc2ccccc2/C1=C1/Nc2ccccc2C1=O [Indirubin] (63.5333 µM)	1.03
CCCCCCCCCCCCCCCCn1cc[n+](Cc2ccccc2)c1C (11.1 µM)	0.00468
CN1CCN(C2=Cc3ccccc3Oc3ccc(Cl)cc32)CC1 (33.3333 µM)	0.977
OCCN1CCN(CCCN2c3ccccc3Sc3ccc(C(F)(F)F)cc32)CC1 (33.3333 µM)	0.145
O=C(Nc1ncc(SCCN2CCCC2)s1)[C@]1(c2ccc(S(=O)(=O)C3CC3)cc2)C[C@H]1C1CCCCC1 (11.1 µM)	0.35
CN(C)CCC(c1ccc(Br)cc1)c1ccccn1 (stereo not given) [Brompheniramine maleate] (33.3333 µM)	1.3
O=C1NC(=O)/C(=C/c2ccc(-c3ccc(F)cc3O)o2)S1 (33.3333 µM)	3.41
CC[C@@H]1C(=O)N(C)c2cnc(Nc3ccc(C(=O)NC4CCN(C)CC4)cc3OC)nc2N1C1CCCC1 (33.3333 µM)	0.0022
C[C@@H](Oc1cc(-c2cnn(C3CCNCC3)c2)cnc1N)c1c(Cl)ccc(F)c1Cl (11.1 µM)	0.805
Cc1cnc(-c2cnc(NCCNc3ccc(C#N)cn3)nc2-c2ccc(Cl)cc2Cl)[nH]1 (33.3333 µM)	2.78
CSc1ccc2c(c1)C(N1CCN(C)CC1)Cc1ccccc1S2 (stereo not given) [Methiothepin maleate] (33.3333 µM)	0.000808
CCc1cc2c(cc1CC)CC(NC[C@H](O)c1ccc(O)c3[nH]c(=O)ccc13)C2 [Indacaterol Maleate] (33.3333 µM)	0.728

SMILES	PSMB2 reference mRNA level
CN(C)Cc1c(C(=O)NCCOc2ccc(C(=O)NO)cc2)oc2ccccc12 (33.3333 µM)	0.5
CN1CCC(NC(=O)c2cc(-c3c(O)cc(O)cc3Oc3ccc([N+](=O)[O-])cc3)on2)CC1 (33.3333 µM)	0.306
Clc1ccc(C2(c3ccc(-c4cn[nH]c4)cc3)CCNCC2)cc1 (33.3333 µM)	0.745
CN1CCC(=C2c3ccccc3C=Cc3ccccc32)CC1 [Cyproheptadine] (33.3333 µM)	0.904
CCCCCCCCCCCCC/C=C/[C@@H](O)[C@H](CO)N(C)C [N,N-Dimethylsphingosine] (3.33333 µM)	0.511
CN(C)C/C=C(/c1ccc(Br)cc1)c1cccnc1 [Zimelidine dihydrochloride] (11.1 µM)	0.28
CN1CCC(Nc2ncc3ncnc(Nc4ccc(F)c(Cl)c4)c3n2)CC1 [BIBX 1382 dihydrochloride] (33.3333 µM)	0.0502
Cc1nc(Nc2ncc(C(=O)Nc3c(C)cccc3Cl)s2)cc(N2CCN(CCO)CC2)n1 (33.3333 µM)	1.6
CS(=O)(=O)CCNCc1ccc(-c2ccc3ncnc(Nc4ccc(OCc5cccc(F)c5)c(Cl)c4)c3c2)o1 (6.66667 µM)	1.27
Cc1cc(Nc2cc(N3CCN(C)CC3)nc(/C=C/c3ccccc3)n2)n[nH]1 (11.1 µM)	0.122
Clc1ccccc1CNCC1CCC(CNCc2ccccc2Cl)CC1 (stereo not given) (33.3333 µM)	0.138
Cc1ccc(-c2ccc3c(ccc4sc5c(c43)NC[C@@H](C)NC5=O)n2)cn1 (33.3333 µM)	3.41
[O-][S+](c1ccccc1)c1ccc2nnnn2n1 (stereo not given) (33.3333 µM)	0.000399
CNCc1ccc(C)c(NC(=O)c2ccc(Nc3nc(-c4ccccc4)c4ccccc4n3)cc2)c1 (33.3333 µM)	0.000816
N=C(N)SCCc1ccc(OCc2ccc([N+](=O)[O-])cc2)cc1 [KB-R7943 mesylate] (33.3333 µM)	0.61
NS(=O)(=O)C#Cc1ccccc1 [Pifithrin->m] (33.3333 µM)	5.28
CCOC(=O)C1=C(COCCN)NC(C)=C(C(=O)OC)C1c1ccccc1Cl (stereo not given) (33.3333 µM)	1.28
Cn1cc(C2=C(c3ccc(Cl)cc3Cl)C(=O)NC2=O)c2ccccc21 (33.3333 µM)	0.517
C#CC1(O)CC[C@H]2[C@@H]3CCC4=CC(=O)CC[C@@H]4[C@H]3CC[C@@]21CC (stereo not given in full) [Norgestrel] (21.3333 µM)	1.14
C[C@@H]1CN(CCCn2c3ccccc3c3ccccc32)C[C@H](C)N1 [Rimcazole dihydrochloride] (33.3333 µM)	0.0107
